Measured values published in PMC5540273 (PLoS ONE, 2017).

Key:
Details in all cases: concentration: 1 μM, replicates: in singlicate; n = 1
[1] = test system: T1, RSK2(Kin.Dom.2-C-terminal)
T1 construct: gene RPS6KA3

[2] = test system: T2, RSK3(Kin.Dom.1-N-terminal)
T2 construct: gene RPS6KA2

[3] = test system: T3, RSK3(Kin.Dom.2-C-terminal)
T3 construct: gene RPS6KA2

[4] = test system: T4, RSK4(Kin.Dom.1-N-terminal)
T4 construct: gene RPS6KA6

[5] = test system: T5, RSK4(Kin.Dom.2-C-terminal)
T5 construct: gene RPS6KA6

S6K1 = test system: S6K1
SBK1 = test system: SBK1
SGK2 = test system: SGK2
SGK3 = test system: SGK3
SGK = test system: SGK
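Further: KINOMEscan kinase panel screen.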

SMILES	%Inh [1] [%]	%Inh [2] [%]	%Inh [3] [%]	%Inh [4] [%]	%Inh [5] [%]	%Inh (S6K1) [%]	%Inh (SBK1) [%]	%Inh (SGK2) [%]	%Inh (SGK3) [%]	%Inh (SGK) [%]
Cn1ccc2ncnc(Oc3cccc(C(=O)Nc4ccccc4)c3)c21	0	0	13	14	0	0	0	2	26	0
O=C(Nc1n[nH]c2nc(-c3nccs3)c(Br)cc12)C1CC1 [SB-742251]	0	19	0	0	2	6	1	12	0	0
Nc1nc(-c2nccs2)c(-c2ccnc3ccccc23)s1 [GW693542]	88	0	0	0	50	0	9	0	6	0
Cc1cccc(-c2cc(Nc3ccncc3)c3ccccc3n2)n1 [GSK223675]	0	5	10	0	21	0	3	0	0	0
Cn1ccc2ncnc(Oc3ccc(NC(=O)Nc4ccccc4)cc3)c21	0	12	0	0	0	0	0	7	28	1
Cc1cccc(-c2nc(Nc3cccc(C(N)=O)c3)c3ccccc3n2)n1 [GW876019]	49	2	27	0	9	8	0	0	0	0
CCCc1ccc(S(=O)(=O)NC2CCN(c3ccnc(Nc4ccc(F)cc4)n3)C2)cc1 (centres unmarked) [GSK1379715]	20	13	0	0	0	0	5	0	0	0
COC(=O)c1c(-c2ccccc2)c2cc(OC)ccc2c(=O)n1Cc1ccccc1	41	8	21	0	27	8	2	0	16	0
COc1cccc(NC(=O)NC2CCN(c3ccnc(Nc4ccc(F)cc4)n3)C2)c1 (centres unmarked) [GSK1379721]	30	5	2	0	0	0	2	0	0	5
O=C(Nc1n[nH]c2cc(-c3cccc(F)c3F)ccc12)C1CC1 [SB-733894]	0	52	0	0	0	22	11	29	12	32
Cc1ccc(NC(=O)Nc2cccc(Cl)c2)cc1-c1ccc(C(=O)Nc2ccncc2)cc1 [GSK1398468]	0	5	1	0	16	0	26	0	22	0
Cc1cc(NCC(c2ccccc2)c2ccccc2)nc(NCc2ccc(C(F)(F)F)cc2)n1 [GW497681]	4	0	1	0	28	0	0	0	6	0
CCn1c(-c2ccccn2)nc2cnccc21 [SB-736398]	32	5	0	1	0	7	0	2	0	3
Cc1csc(-c2nc(Nc3ccncc3)c3ccccc3n2)n1 [GW869640]	45	15	3	44	40	32	51	0	13	39
COc1cccc(-c2cc(-c3c[nH]nc3-c3ccccn3)ccn2)c1 [GW680338]	33	0	0	0	48	6	15	4	7	7
Cn1ccc2ncnc(Oc3ccc(Nc4nc5ccccc5[nH]4)cc3)c21	0	0	0	0	0	0	0	0	0	0
Cc1c(Cn2ccn3c(=O)cc(N4CCOCC4)nc23)cccc1C(F)(F)F [GSK2289044]	23	0	6	0	11	0	14	0	4	0
